Values without a mark were called inactive. Inconclusive results are not listed. Where a call stands in place of a potency, no number is given. Active and inactive are the calls of the source. Unless noted, calls follow the shape of the dose curve; as a rule, active = well fitted curve in the direction sought with a large enough effect in the repeat runs; inconclusive = weak or mixed curves; inactive = no such curve, though single readings can be large; an effect the other way counts as inactive or inconclusive.
Experiments:
[1] = biological target: Thyrotropin-releasing hormone receptor (Homo sapiens) (UniProt P34981); test: qHTS assay to identify small molecule agonists of the thyrotropin-releasing hormone receptor (TRHR) signaling pathway (AID 1346891; calls by dose curve;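 also: HEK293 cells expressing TRHR with calcium dye readout; series mostly up to about 58 µM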)
Chain of Thyrotropin-releasing hormone receptor (Homo sapiens) (P34981 whole entry, looked up): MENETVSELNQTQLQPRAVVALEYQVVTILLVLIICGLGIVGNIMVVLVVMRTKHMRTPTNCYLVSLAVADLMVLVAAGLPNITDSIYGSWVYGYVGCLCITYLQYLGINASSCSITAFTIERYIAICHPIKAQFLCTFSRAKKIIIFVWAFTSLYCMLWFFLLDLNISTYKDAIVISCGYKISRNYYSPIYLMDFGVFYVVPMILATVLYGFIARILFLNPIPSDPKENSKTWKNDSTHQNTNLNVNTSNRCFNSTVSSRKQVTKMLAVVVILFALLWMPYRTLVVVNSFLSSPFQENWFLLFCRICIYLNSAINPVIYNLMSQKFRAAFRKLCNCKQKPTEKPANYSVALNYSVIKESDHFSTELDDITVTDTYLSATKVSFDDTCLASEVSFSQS
Summary of the method: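 Kinetic fluorescence (3 min, 1 s intervals) reported intracellular calcium after compound transfer onto TRHR-Hek293 cells pre-loaded with dye for 2 h at 37 °C.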

[2] = Human pregnane X receptor (PXR) small molecule agonists, qHTS cell viability counter screen (AID 1346977); also: nearly all actives have a fitted effect of over 50% in size
Summary of the method: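 HepG2 cells stably carrying the PXR-Luc reporter are cultured with 5% charcoal-stripped FBS and treated with compounds for 24hr. CellTiter-Fluor is added at 23hr and fluorescence is read after 1hr.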

[3] = Caspase-3/7 induction in HepG2 cells by small molecules, qHTS assay (AID 1346978); also: nearly all actives have a fitted effect of over 15% in size
Summary of the method: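 Wild-type HepG2 cells (2,000/well) were settled 5 h at 37 C, 5% CO2, then exposed to compounds in DMSO for 17 h. Caspase-3/7 activity was read by luminescence 30 min after adding Caspase-Glo 3/7 reagent at room temperature.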

[4] = Caspase-3/7 induction in CHO-K1 cells by small molecules, qHTS cell viability counter screen (AID 1346979); also: nearly all actives have a fitted effect of over 35% in size
Summary of the method: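 Seeding: 1,500 CHO-K1 cells/well. Rest: 5hr, 37C. Treatment: compounds in DMSO, 16hr. Read: CellTiter-Fluor, 1hr, fluorescence.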

[5] = Caspase-3/7 induction in CHO-K1 cells by small molecules, qHTS assay (AID 1346980); also: nearly all actives have a fitted effect of over 15% in size
Summary of the method: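 Wild-type cells were seeded at 1,500 per well and settled 5 hr at 37 C, 5% CO2, then exposed to DMSO-dissolved compounds for 17 hr. Caspase-Glo 3/7 reagent was added, and luminescence was read after 30min at room temperature.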

[6] = Caspase-3/7 induction in HepG2 cells by small molecules, qHTS cell viability counter screen (AID 1346981); also: series mostly up to about 92 µM; nearly all actives have a fitted effect of over 30% in size
Summary of the method: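 Steps: seed 2,000 HepG2 cells per well; incubate 5 hr at 37 C; pin-add compounds in DMSO; incubate 16 hr; add CellTiter-Fluor; after 1 hr at 37 C and 5% CO2, read fluorescence.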

[7] = biological target: Nuclear receptor subfamily 1 group I member 2 (Homo sapiens) (UniProt O75469); test: Human pregnane X receptor (PXR) small molecule agonists, qHTS assay (AID 1346982); also: nearly all actives have a fitted effect of over 35% in size; also: potency is read from the fitted curve at half-maximal effect
Chain of Nuclear receptor subfamily 1 group I member 2 (Homo sapiens) (O75469 whole entry, looked up): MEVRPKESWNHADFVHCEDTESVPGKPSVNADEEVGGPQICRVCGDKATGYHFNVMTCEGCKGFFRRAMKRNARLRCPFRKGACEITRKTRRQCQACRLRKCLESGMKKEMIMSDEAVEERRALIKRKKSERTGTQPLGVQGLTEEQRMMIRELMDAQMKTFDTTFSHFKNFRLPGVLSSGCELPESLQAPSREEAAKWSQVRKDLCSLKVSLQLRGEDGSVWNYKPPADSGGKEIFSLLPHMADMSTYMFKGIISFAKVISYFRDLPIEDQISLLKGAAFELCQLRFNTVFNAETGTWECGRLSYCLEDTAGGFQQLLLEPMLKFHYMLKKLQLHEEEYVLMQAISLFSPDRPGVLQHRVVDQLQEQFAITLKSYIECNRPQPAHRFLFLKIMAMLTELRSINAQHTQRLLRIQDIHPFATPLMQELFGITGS
Summary of the method: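 Agonist mode qHTS: PXR-Luc HepG2 cells plated 5 hr before DMSO-dissolved compounds were pinned in, cultured 24 hr at 37 C, 5% CO2; ONE-Glo luminescence readout.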

[8] = biological target: Cytochrome P450 2D6 (Homo sapiens) (UniProt P10635); test: Cytochrome P450 Family 2 Subfamily D Member 6 (CYP2D6) small molecule antagonists: luciferase reporter qHTS assay (AID 1671196); also: nearly all actives have a fitted effect of over 50% in size; also: potency is read from the fitted curve at half-maximal effect
Chain of Cytochrome P450 2D6 (Homo sapiens) (P10635 whole entry, looked up): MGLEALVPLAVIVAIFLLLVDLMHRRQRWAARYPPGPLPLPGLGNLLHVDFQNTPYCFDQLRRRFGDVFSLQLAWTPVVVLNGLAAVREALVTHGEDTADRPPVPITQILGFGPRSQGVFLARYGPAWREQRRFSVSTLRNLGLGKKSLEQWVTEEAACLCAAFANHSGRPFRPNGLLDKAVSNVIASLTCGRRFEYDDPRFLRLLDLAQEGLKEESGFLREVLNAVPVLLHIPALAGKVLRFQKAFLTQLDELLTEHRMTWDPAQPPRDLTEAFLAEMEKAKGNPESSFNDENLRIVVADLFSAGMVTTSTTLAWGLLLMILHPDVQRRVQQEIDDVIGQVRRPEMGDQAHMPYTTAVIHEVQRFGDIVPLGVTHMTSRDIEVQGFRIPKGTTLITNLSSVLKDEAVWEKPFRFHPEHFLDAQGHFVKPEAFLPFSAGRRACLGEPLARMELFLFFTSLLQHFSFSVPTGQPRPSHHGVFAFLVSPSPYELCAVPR
Summary of the method: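 P450-Glo format: CYP2D6 converts a proluciferin substrate to luciferin in an NADPH-driven reaction lasting 1 h at room temperature. Light output, proportional to CYP2D6 activity, reflects interference by test chemicals.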

[9] = biological target: Cytochrome P450 2C9 (Homo sapiens) (UniProt P11712); test: Cytochrome P450 Family 2 Subfamily C Member 9 (CYP2C9) small molecule antagonists: luciferase reporter qHTS assay (AID 1671198); also: nearly all actives have a fitted effect of over 50% in size; also: potency is read from the fitted curve at half-maximal effect
Chain of Cytochrome P450 2C9 (Homo sapiens) (P11712 whole entry, looked up): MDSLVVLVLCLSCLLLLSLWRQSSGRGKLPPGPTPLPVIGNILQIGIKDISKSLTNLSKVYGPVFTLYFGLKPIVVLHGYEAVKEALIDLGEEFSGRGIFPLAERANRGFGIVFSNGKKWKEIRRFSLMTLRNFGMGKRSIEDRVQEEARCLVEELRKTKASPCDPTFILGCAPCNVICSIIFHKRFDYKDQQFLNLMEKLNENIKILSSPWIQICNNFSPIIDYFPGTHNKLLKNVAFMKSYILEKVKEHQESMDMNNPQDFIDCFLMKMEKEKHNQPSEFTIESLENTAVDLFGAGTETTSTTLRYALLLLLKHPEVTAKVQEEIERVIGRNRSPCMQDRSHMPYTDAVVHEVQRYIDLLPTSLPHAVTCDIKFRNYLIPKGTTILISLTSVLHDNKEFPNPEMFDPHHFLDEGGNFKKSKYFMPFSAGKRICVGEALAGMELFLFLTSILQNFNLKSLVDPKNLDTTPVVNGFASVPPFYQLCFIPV
Summary of the method: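 CYP2C9 activity was measured with a P450-Glo proluciferin substrate. Enzyme–substrate mix was held with compound for 10 min at room temperature, then NADPH regeneration solution was added for 1 h at 37C. Luciferin product was read as luminescence.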

[10] = biological target: Voltage-gated inwardly rectifying potassium channel KCNH2 (Homo sapiens) (UniProt Q12809); test: Human Ether-a-go-go-Related Gene (hERG) channel small molecule antagonists: fluorescence cell-based qHTS assay (AID 1671200);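 also: hERG-expressing U2OS cells given a thallium stimulus after FluxOR II dye loading; series mostly up to about 77 µM; nearly all actives have a fitted effect of over 50% in size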
Chain of Voltage-gated inwardly rectifying potassium channel KCNH2 (Homo sapiens) (Q12809 whole entry, looked up): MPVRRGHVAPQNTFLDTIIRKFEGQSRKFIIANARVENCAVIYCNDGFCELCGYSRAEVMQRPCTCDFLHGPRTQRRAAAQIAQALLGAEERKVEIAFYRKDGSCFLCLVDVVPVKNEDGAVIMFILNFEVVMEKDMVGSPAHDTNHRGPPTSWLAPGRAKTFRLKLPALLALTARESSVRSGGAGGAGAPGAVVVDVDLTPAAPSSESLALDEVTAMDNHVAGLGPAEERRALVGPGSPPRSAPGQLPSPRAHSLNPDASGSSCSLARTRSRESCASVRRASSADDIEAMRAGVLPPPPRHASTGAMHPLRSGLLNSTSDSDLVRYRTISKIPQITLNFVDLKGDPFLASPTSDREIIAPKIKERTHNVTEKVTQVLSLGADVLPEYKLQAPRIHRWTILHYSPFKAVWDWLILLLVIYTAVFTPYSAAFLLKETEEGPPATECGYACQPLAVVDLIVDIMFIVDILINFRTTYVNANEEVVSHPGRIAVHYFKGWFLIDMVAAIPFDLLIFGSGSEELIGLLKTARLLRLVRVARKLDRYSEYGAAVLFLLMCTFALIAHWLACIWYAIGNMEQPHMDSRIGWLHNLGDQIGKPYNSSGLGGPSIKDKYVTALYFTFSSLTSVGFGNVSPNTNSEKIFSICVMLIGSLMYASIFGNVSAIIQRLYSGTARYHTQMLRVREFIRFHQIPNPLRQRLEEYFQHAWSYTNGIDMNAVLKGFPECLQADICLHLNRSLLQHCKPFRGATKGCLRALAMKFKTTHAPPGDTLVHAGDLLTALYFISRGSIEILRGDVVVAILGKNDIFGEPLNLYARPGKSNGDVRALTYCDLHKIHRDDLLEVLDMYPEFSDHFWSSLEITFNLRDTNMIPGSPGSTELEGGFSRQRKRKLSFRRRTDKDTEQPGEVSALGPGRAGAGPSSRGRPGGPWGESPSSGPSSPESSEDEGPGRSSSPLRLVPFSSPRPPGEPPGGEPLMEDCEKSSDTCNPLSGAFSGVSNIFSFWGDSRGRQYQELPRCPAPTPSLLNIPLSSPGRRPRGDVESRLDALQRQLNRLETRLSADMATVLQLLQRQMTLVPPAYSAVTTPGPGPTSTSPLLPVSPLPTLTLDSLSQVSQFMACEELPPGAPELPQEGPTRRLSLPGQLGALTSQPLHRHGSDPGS
Summary of the method: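 First, 1000 cells per well are seeded and cultured overnight at 37 C. Next, FluxOR II dye is loaded for 1 h at room temperature, protected from light. After 10 more minutes, stimulus is added and fluorescence is read.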

[11] = biological target: Cytochrome P450 3A4 (Homo sapiens) (UniProt P08684); test: Cytochrome P450 Family 3 Subfamily A Member 4 (CYP3A4) small molecule antagonists: luciferase reporter qHTS assay (AID 1671201)
Chain of Cytochrome P450 3A4 (Homo sapiens) (P08684 whole entry, looked up): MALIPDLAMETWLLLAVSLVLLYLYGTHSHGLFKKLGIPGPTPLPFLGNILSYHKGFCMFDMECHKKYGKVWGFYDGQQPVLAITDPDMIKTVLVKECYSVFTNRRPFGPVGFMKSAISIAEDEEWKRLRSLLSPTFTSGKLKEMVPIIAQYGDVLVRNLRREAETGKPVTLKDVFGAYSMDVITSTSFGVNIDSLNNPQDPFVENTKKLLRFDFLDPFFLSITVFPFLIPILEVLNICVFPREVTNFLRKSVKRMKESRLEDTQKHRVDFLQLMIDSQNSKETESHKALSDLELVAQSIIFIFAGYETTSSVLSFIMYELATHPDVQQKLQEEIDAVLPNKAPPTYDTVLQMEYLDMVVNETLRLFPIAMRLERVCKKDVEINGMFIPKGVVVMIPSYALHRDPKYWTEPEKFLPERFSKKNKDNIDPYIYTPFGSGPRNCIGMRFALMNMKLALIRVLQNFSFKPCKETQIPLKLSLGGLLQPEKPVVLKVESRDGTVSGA
Summary of the method: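 Enzyme and proluciferin substrate are mixed with test chemicals for 10 min, then NADPH regeneration system drives turnover for 1 h at room temperature. A detection reagent halts the reaction; luminescence after 20 min gives relative activity.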

[12] = biological target: Nuclear receptor subfamily 1 group I member 2 (Rattus norvegicus) (UniProt Q9R1A7); test: Rat pregnane X receptor (rPXR) activation by small molecules, qHTS assay (AID 1346983); conditions: rPXR luciferase reporter cells, One-Glo luminescence, 24 h; max activation: active compounds read high; also: nearly all actives have a fitted effect of over 20% in size
Chain of Nuclear receptor subfamily 1 group I member 2 (Rattus norvegicus) (Q9R1A7 whole entry, looked up): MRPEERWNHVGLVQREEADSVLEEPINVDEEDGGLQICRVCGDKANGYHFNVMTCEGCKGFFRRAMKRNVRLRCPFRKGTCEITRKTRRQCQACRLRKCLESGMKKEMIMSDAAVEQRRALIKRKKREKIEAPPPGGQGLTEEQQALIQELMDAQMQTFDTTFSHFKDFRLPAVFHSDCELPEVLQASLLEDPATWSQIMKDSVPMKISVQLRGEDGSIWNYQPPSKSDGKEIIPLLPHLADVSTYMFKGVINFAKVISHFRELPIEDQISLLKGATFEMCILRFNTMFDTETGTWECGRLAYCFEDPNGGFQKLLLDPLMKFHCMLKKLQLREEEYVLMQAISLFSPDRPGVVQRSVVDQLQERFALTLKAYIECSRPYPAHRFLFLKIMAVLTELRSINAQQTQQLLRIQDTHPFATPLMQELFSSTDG
Summary of the method: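 Cell-based rPXR luciferase reporter assay, 2,000 cells per well, rested 5hr at 37 C before compound addition in DMSO, then 24 hr at 37 C. One-Glo reagent was added and luminescence read after 30 min at room temperature.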

[13] = biological target: Nuclear receptor subfamily 1 group I member 2 (Homo sapiens) (UniProt O75469); test: CYP3A4 induction through human pregnane X receptor (PXR) by small molecules, qHTS assay (AID 1346984); also: nearly all actives have a fitted effect of over 40% in size
Summary of the method: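 Steps: seed DPX-2 cells, 5 hr at 37C; pin-transfer compounds; 24 hr at 37C; add Luciferin-IPA (3uM final), 3 hr at 37C; add One-Glo, 30 min RT; read luminescence.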

[14] = biological target: Nuclear receptor subfamily 1 group I member 2 (Homo sapiens) (UniProt O75469); test: Human pregnane X receptor (PXR) activation by small molecules, qHTS assay (AID 1346985); also: nearly all actives have a fitted effect of over 40% in size
Summary of the method: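 DPX-2 cells (HepG2 co-transfected with a PXR response element and a CYP3A4-promoter luciferase construct) were seeded at 2,000 per well, rested 5 hr at 37C, then exposed to DMSO-dissolved compounds for 24 hr. Activation was read as luciferase luminescence.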

[15] = biological target: Cytochrome P450 2C19 (Homo sapiens) (UniProt P33261); test: Cytochrome P450 Family 2 Subfamily C Member 19 (CYP2C19) small molecule antagonists: luciferase reporter qHTS assay (AID 1671197); also: nearly all actives have a fitted effect of over 65% in size; also: potency is read from the fitted curve at half-maximal effect
Chain of Cytochrome P450 2C19 (Homo sapiens) (P33261 whole entry, looked up): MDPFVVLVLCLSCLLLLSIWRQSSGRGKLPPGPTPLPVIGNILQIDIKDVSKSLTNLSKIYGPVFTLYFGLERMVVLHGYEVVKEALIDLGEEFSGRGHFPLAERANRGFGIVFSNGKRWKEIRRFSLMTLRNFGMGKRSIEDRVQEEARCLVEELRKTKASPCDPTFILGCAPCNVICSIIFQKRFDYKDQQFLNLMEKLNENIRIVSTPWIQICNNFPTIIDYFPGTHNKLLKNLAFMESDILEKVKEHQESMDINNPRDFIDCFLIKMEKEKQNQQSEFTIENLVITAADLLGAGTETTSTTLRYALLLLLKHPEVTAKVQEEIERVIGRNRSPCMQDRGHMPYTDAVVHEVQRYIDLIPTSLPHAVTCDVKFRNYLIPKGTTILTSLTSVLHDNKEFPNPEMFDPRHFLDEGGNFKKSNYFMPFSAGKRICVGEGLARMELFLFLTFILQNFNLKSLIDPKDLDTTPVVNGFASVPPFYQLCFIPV
Summary of the method: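 First, compounds are pinned into enzyme-substrate mix and held 10 min at room temperature. Second, NADPH regeneration solution is added and plates incubate 1 h at 37C. Third, detection reagent is added and luminescence read after 20 min.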

[16] = biological target: Cytochrome P450 1A2 (Homo sapiens) (UniProt P05177); test: Cytochrome P450 Family 1 Subfamily A Member 2 (CYP1A2) small molecule antagonists: luciferase reporter qHTS assay (AID 1671199); also: nearly all actives have a fitted effect of over 50% in size; also: potency is read from the fitted curve at half-maximal effect
Chain of Cytochrome P450 1A2 (Homo sapiens) (P05177 whole entry, looked up): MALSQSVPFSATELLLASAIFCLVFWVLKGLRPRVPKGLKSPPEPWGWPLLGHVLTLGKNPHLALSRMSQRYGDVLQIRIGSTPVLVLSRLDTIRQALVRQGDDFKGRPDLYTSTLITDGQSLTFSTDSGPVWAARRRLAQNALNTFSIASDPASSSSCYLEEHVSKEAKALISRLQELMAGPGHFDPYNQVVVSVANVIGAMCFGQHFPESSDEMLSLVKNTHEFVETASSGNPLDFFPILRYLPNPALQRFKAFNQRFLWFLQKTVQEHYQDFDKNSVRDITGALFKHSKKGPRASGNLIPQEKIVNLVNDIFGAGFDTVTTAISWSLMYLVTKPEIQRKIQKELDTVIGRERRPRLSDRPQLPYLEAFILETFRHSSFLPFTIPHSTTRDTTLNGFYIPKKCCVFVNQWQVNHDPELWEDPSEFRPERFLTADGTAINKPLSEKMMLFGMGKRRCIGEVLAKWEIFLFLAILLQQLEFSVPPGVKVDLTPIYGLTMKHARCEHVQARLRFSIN
Summary of the method: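 Inhibition of CYP1A2 conversion of proluciferin to luciferin, detected by luminescence. Reaction run 1 h at room temperature with NADPH regeneration after brief compound preincubation.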

Compound | outcome [1] | Potency [2] | outcome [3] | Potency [4] | outcome [5] | outcome [6] | Potency [7] | Potency [8] | Potency [9] | Potency [10] | Potency [11] | max activation [12] [%] | Potency [13] | Potency [14] | Potency [15] | Potency [16]
CC/C=C\C#N | inactive | inactive | inactive | inactive | inactive | inactive | inactive | inactive | inactive | inactive | inactive |  |  |  |  | 
CCC(C(=O)NC(N)=O)c1ccccc1 (centres undefined) | inactive | inactive | inactive | inactive | inactive | inactive |  | inactive | inactive | inactive | inactive | -2.91 | inactive | inactive | 79.6 µM (active) | 28.3 µM (active)
O=c1[nH]c(=O)n([C@H]2O[C@H](CO)[C@@H](O)[C@@H]2O)cc1/C=C\Br | inactive | inactive | inactive | inactive | inactive | inactive | inactive | inactive | inactive | inactive | inactive |  |  |  |  | 
CN(C)CCOC(c1ccc(Cl)cc1)c1ccccn1 (centres undefined) | inactive | inactive | inactive | inactive | inactive | inactive |  | 13.8 µM (active) | inactive | inactive |  | -0.352 | inactive |  |  | 
CCCCCCCCCCCCI | inactive | inactive | inactive | inactive | inactive | inactive | inactive | inactive |  |  | inactive |  |  |  |  | 
C=C(C)C(=O)OCCC(C)OC(=O)C(=C)C (centres undefined) | inactive | inactive | inactive | inactive | inactive | inactive | inactive | inactive |  | inactive | inactive |  |  |  |  | 
CCOC(=O)Cn1c(=O)sc2cccc(Cl)c21 | inactive | inactive | inactive | inactive | inactive | inactive | 27.3 µM (active) |  | 10 µM (active) | inactive |  |  |  |  | 7.96 µM (active) | 5.03 µM (active)
CC(C)(O)c1ccccc1 | inactive | inactive | inactive | inactive | inactive | inactive | inactive | inactive |  | inactive | inactive |  |  |  |  | 
NC(=O)c1ncn([C@@H]2O[C@H](CO)[C@@H](O)[C@H]2O)c1N | inactive | inactive | inactive | inactive | inactive | inactive |  | inactive | inactive | inactive | inactive | 0.984 | inactive | inactive | inactive | inactive
C=CC(=O)N1CCOCC1 | inactive | inactive | inactive | inactive | inactive | inactive | inactive |  | inactive | inactive | inactive |  |  |  | 35.6 µM (active) | 
